# Measurements reported in PubChem BioAssay.
# The source made the active and inactive calls.
# How the values were obtained:
# [1] = binders of probe aFSTL3 on microarray, primary screen, stem cell growth factor project, biochemical, small-molecule microarray, fluorescence 635/667 (AID 1064); conditions: higher = more signal;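 note: measures binding of the biotinylated anti-FSTL3 antibody to printed compounds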
# [2] = binders from COS7 lysate, DM2A8 probe, primary screen, torsin A project, cell lysate, small-molecule microarray, fluorescence 635/667 (AID 1065); conditions: higher = more signal, COS7 lysate expressing mutant human TOR1A
# [3] = binders of probe aFGF2 on microarray, primary screen, stem cell growth factor project, biochemical, small-molecule microarray, fluorescence 635/667 (AID 1067); conditions: higher = more signal;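 note: measures binding of biotinylated aFGF2 protein to printed compounds on slides; z-score merges feature fluorescence and signal-to-noise across triplicate slides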
# [4] = binders of probe aFGF10 on microarray, primary screen, stem cell growth factor project, biochemical, small-molecule microarray, fluorescence 635/667 (AID 1071); conditions: higher = more signal;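 note: score merges 667 nm spot intensity and signal to noise from triplicate slides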
# [5] = molecular target: Neurogenic locus notch homolog protein 2 (Homo sapiens) (UniProt Q04721); test: Notch2 binders on small-molecule microarrays, primary screen, biochemical, small-molecule microarray, 635 nm fluorescence, stem cell growth factors (AID 1073); conditions: Notch2 binding, higher = more signal
# Chain of Neurogenic locus notch homolog protein 2 (Homo sapiens) (Q04721 whole entry, looked up, canonical isoform): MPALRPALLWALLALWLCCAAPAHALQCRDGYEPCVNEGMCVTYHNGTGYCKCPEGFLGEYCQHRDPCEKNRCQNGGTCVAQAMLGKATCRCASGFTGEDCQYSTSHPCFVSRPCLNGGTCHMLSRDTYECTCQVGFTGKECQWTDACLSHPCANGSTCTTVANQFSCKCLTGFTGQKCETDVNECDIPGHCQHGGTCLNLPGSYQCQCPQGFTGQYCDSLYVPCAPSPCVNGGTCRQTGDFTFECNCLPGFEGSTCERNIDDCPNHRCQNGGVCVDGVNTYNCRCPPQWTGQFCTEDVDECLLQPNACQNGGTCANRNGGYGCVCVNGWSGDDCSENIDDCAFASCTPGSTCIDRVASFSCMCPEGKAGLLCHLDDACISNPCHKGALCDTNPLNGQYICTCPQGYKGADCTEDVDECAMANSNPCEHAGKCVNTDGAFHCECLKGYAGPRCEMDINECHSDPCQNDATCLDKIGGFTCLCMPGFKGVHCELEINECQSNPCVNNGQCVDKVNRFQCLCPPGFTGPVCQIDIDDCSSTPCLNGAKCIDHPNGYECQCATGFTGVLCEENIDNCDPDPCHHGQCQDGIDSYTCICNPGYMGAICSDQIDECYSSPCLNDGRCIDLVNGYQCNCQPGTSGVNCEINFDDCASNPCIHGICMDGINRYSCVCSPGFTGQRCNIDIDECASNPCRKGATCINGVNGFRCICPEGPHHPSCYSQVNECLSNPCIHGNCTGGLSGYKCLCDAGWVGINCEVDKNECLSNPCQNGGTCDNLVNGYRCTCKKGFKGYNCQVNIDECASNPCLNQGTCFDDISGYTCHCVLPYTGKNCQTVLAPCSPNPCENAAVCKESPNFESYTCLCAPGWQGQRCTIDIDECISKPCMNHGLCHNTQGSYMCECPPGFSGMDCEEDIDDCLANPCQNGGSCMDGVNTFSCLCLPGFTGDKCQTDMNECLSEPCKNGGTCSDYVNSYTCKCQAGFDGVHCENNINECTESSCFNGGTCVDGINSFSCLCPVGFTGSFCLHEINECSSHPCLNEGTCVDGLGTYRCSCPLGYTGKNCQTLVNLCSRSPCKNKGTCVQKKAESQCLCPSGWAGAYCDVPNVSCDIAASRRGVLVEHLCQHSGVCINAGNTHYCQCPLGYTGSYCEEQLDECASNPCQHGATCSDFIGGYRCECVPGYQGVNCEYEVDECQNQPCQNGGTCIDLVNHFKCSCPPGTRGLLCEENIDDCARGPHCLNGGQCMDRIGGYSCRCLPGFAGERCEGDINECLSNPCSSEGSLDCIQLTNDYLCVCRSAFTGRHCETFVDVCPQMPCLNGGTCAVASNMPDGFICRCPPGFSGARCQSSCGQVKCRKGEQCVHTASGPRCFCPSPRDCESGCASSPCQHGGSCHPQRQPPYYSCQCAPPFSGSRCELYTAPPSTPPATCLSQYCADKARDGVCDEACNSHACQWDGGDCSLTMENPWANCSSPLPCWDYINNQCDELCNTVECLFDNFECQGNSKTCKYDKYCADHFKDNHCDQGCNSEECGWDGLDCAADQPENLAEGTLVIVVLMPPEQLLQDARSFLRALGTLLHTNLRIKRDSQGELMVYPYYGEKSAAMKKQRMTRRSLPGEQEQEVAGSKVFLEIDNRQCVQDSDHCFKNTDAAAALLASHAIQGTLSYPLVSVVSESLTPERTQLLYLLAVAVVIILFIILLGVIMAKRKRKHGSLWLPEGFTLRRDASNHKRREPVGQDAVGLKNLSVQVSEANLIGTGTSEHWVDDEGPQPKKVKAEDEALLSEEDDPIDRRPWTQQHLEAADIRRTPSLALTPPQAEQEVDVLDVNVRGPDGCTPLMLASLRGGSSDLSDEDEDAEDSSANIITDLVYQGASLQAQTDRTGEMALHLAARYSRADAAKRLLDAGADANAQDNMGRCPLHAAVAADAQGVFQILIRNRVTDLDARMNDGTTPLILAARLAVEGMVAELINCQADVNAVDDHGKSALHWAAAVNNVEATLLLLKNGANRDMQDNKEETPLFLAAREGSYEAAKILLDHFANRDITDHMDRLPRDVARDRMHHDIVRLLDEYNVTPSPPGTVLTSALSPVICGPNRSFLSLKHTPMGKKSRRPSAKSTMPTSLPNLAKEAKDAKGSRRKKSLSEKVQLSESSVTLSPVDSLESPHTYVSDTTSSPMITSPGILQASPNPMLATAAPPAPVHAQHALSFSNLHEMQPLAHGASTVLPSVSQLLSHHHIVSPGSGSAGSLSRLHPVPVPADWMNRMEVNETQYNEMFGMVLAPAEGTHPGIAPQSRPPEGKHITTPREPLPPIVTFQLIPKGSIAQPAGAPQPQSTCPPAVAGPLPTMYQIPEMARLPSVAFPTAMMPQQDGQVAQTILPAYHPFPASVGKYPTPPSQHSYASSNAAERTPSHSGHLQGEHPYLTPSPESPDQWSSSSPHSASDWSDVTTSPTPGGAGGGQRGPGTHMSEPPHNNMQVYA
# [6] = molecular target: Pro-neuregulin-1, membrane-bound isoform (Homo sapiens) (UniProt Q02297); test: NRG1 binders on small-molecule microarrays, primary screen, psychiatric disease protein project, biochemical, small-molecule microarray, fluorescence 635/667 (AID 1075); conditions: NRG1 binding, 635 nm fluorescence, higher = more signal;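 note: score combines 667 nm spot fluorescence with signal to noise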
# [7] = system: Neuregulin-1 EGF-like domain; test: binders of neuregulin-1 EGF-like domain, primary screen, biochemical, small-molecule microarray, 635 nm fluorescence (AID 1081); conditions: small-molecule microarray binding, higher = more signal;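 note: binding of the protein to compounds printed on small-molecule microarray slides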
# [8] = FRG1 promoter luciferase signal modulators, primary screen, FRG1 inhibition for FSHD, cell-based, C2C12 myotubes, firefly/Renilla luciferase, luminescence (AID 1084); conditions: higher = more signal, called active from +8 up or from −8 down
# [9] = binders of probe aFST on microarray, primary screen, stem cell growth factor project, biochemical, small-molecule microarray, fluorescence 635/667 (AID 1086); conditions: higher = more signal;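 note: score merges 667 nm fluorescence with signal-to-noise of each printed compound spot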
# [10] = binders of probe aHhip on microarray, primary screen, stem cell growth factor project, biochemical, small-molecule microarray, fluorescence 635/667 (AID 1087); conditions: higher = more signal;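 note: score merges spot fluorescence at 667nm with spot signal to noise ratio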
# [11] = system: PRMT1 (protein arginine N-methyltransferase 1); test: PRMT1 binders on small-molecule microarrays, primary screen, biochemical, small-molecule microarray, 635 nm fluorescence (AID 1088); conditions: small-molecule microarray binding, higher = more signal;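 note: binding of Prmt1 protein to compounds spotted on small-molecule microarray slides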
# [12] = yeast growth modulation, basal conditions, primary screen, YJM789 clinical isolate, OD600, 24 h (AID 1089);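 note: growth of clinical yeast isolate S. cerevisiae YJM 789 seeded 1000 cells per well; test concentration not given here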; conditions: S. cerevisiae YJM789 growth, higher = more signal, called active from +8 up or from −8 down
# [13] = fission yeast growth modulation, primary screen, strain 972, OD600, 24 h, no modulator (AID 1090);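 note: basal condition with compound alone and no growth modifier present; test concentration not given here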; conditions: S. pombe 972 growth, higher = more signal, called active from +8 up or from −8 down
# [14] = S. cerevisiae growth modulation with rapamycin, primary screen, strain BY4716, OD600, 96 h (AID 1091); conditions: higher = more signal, called active from +8 up or from −8 down; note: test concentration not given here
# [15] = molecular target: Torsin-1A-interacting protein 2 (Homo sapiens) (UniProt Q8NFQ8); test: LULL1 binders on small-molecule microarray, primary screen, cell lysate, human LULL1 lysate, 635/667 nm fluorescence (AID 1092); conditions: hLULL1 lysate binding, 635 nm fluorescence, higher = more signal;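 note: probe is lysate of COS7 cells overexpressing human LULL1; score merges per-feature 667 nm fluorescence with signal-to-noise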
# [16] = E. coli growth modulation, two-sided OD650, primary screen, E. coli filamentation project, strain DRC41, 24 h (AID 1093); conditions: OD650, 24 h, higher = more signal, called active from +8 up or from −8 down;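 note: MC1000 strain lacking acrAB efflux and sulA so SOS filamentation is blocked; test concentration not given here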
# [17] = small-molecule microarray binders of probe aLefty2, primary screen, biochemical, biotinylated probe, 635/667 nm fluorescence (AID 1094); conditions: higher = more signal;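 note: score merges spot fluorescence near 667 nm with spot signal-to-noise ratio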
# [18] = system: Noggin (protein binding on small-molecule microarray); test: Noggin binders on small-molecule microarray, primary screen, biochemical, 635/667 nm fluorescence (AID 1095); conditions: 635 nm fluorescence, higher = more signal;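 note: score merges 667 nm feature fluorescence with signal to noise over triplicate slides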
# [19] = molecular target: Neurogenic locus notch homolog protein 3 (Homo sapiens) (UniProt Q9UM47); test: NOTCH3 binders on small-molecule microarray, primary screen, biochemical, 635/667 nm fluorescence (AID 1096); conditions: NOTCH3 binding, 635 nm fluorescence, higher = more signal
# Chain of Neurogenic locus notch homolog protein 3 (Homo sapiens) (Q9UM47 whole entry, looked up): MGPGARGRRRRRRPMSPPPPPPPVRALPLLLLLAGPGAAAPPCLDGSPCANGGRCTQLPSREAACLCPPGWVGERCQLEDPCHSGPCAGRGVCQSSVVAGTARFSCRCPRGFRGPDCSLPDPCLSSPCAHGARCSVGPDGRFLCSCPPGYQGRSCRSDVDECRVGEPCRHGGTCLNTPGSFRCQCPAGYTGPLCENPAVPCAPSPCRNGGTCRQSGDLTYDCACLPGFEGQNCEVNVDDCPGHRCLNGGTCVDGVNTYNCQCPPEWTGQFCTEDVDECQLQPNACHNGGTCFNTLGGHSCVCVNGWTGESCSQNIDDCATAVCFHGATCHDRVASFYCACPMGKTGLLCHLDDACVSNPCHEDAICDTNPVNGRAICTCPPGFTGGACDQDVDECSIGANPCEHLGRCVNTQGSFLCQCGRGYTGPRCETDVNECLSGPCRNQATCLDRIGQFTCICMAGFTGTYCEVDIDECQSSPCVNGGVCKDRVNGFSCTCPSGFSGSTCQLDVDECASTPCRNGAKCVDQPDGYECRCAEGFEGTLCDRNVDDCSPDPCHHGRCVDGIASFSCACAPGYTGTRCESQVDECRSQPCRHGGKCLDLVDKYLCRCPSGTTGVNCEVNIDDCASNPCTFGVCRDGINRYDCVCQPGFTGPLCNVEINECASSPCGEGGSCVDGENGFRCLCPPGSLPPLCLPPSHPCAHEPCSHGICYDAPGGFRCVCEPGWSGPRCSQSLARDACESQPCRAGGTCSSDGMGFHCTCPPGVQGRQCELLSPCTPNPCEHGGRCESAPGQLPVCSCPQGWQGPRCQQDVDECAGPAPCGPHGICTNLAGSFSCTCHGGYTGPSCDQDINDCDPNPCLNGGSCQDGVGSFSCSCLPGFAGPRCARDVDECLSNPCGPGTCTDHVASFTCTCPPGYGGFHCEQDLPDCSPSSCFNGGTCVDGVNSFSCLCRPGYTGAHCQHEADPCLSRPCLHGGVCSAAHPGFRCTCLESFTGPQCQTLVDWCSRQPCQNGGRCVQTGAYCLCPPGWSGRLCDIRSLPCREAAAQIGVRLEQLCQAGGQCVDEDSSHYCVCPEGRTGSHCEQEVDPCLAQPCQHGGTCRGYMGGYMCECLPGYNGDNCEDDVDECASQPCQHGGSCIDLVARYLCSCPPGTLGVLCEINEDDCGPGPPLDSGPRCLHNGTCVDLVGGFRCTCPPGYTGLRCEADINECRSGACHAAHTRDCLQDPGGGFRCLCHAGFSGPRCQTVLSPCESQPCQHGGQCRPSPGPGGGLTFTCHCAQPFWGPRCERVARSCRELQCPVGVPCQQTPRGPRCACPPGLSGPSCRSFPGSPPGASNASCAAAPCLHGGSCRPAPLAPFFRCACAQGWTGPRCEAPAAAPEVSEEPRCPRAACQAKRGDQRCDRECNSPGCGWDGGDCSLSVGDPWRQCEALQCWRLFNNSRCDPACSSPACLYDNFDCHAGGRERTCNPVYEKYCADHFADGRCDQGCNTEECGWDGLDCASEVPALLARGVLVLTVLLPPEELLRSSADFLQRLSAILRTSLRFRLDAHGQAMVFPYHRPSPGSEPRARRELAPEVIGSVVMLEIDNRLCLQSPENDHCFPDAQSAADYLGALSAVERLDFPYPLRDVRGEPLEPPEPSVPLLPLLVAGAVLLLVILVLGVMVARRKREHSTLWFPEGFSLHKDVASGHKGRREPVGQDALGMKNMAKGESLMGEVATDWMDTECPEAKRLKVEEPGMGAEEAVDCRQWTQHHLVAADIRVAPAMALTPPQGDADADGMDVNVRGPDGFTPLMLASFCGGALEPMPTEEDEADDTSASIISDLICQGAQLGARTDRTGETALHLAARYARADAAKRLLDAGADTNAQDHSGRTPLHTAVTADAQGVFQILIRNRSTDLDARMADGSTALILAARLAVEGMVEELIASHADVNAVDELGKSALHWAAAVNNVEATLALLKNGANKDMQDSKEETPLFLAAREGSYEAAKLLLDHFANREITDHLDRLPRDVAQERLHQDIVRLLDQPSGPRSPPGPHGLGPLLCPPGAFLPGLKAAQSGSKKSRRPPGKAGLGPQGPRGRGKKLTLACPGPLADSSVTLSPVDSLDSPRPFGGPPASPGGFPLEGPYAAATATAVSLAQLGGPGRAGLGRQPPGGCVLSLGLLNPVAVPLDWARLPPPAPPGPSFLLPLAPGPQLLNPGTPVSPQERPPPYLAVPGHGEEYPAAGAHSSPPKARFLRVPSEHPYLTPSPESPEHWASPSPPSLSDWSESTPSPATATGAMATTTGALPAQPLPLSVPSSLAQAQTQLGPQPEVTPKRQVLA
# [20] = small-molecule microarray binders of probe aEGFR, primary screen, biochemical, biotinylated probe, 635/667 nm fluorescence (AID 1097); conditions: higher = more signal;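 note: probe is a biotinylated anti-EGFR antibody binding compounds printed on slides; score combines fluorescence near 667 nm and signal to noise of each spot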
Compound,composite z-score [1],composite z-score [2],composite z-score [3],composite z-score [4],composite z-score [5],composite z-score [6],composite z-score [7],z-score [8],composite z-score [9],composite z-score [10],composite z-score [11],z-score [12],z-score [13],z-score [14],composite z-score [15],z-score [16],composite z-score [17],composite z-score [18],composite z-score [19],composite z-score [20]
C[C@]12C(=O)N(CCCCCO)[C@@H]3C(=O)N(c4ccc(Cl)cc4)CC=CC31O[C@@H]1/C=C\CCCOC(=O)C12 (stereo not given in full),0.302,-1.54,-0.221,-1.14,-0.76,-0.254,0.655,0.803 (inactive),-0.733,-0.28,-1.37,-0.299 (inactive),-1.14 (inactive),-0.637 (inactive),-1.43,-1.25 (inactive),-0.0986,-0.757,-0.0346,-0.172
COCCOC(=O)N1C(=O)[C@@]2(c3cc(C#CCNC(N)=O)ccc31)[C@H](C(=O)N1CCCCCCC1)[C@H]1C(=O)O[C@H](c3ccccc3)[C@H](c3ccccc3)N1[C@@H]2c1ccc(OCCO)cc1,1.03,0.303,-0.0024,0.578,0.754,0.446,0.0222,-0.557 (inactive),0.7,0.443,0.543,0.872 (inactive),0.642 (inactive),3.24 (inactive),0.808,-0.299 (inactive),0.239,0.616,1.07,0.0126
C=C(C)[C@@H]1CC=C(C(O)C2C=CC3C(=O)N(C4CCCCC4)C(=O)C3N2Nc2ccc(OC)cc2)CC1 (stereo not given in full),-0.128,0.103,0.156,0.594,1.45,1.2,1.02,0.0512 (inactive),1.32,-0.41,1.55,0.188 (inactive),0.707 (inactive),0.785 (inactive),3.27,-0.357 (inactive),-0.0009,0.593,1.07,-0.0034
O=C1N(CCS(=O)(=O)c2ccccc2)c2ccccc2[C@H]2OC(c3ccc(OCCCO)cc3)=N[C@@]12CCS(=O)(=O)c1ccccc1,2.15,0.625,0.415,0.202,1.5,1.38,1.36,-0.938 (inactive),1.43,0.772,1.55,2.95 (inactive),2.54 (inactive),7.94 (inactive),3.1,0.8 (inactive),0.856,1.08,1.07,0.723
O=C(N1CCOCC1)[C@@]1(CCS(=O)(=O)c2ccccc2)COC(c2ccc(OCCCO)cc2)=N1,0.229,0.281,-0.0348,0.797,-0.194,0.929,0.942,-1.85 (inactive),0.54,0.041,0.988,0.0962 (inactive),0.365 (inactive),-0.408 (inactive),3.18,1.01 (inactive),-0.139,0.0307,0.0961,-0.174
CO[C@H]1O[C@H](CO)[C@@H](OC(=O)Nc2cccc(F)c2)[C@H](OC(=O)Nc2ccc3c(c2)OCO3)[C@H]1OC(=O)Nc1ccc2c(c1)OCO2,-0.382,0.755,0.0094,0.358,0.893,0.958,1.17,6.24 (inactive),-0.253,-0.201,1.55,1.38 (inactive),1.29 (inactive),1.6 (inactive),3.25,1.76 (inactive),-0.0025,1.07,0.649,-0.142
CCOC(=O)C[C@H]1[C@H](OC(=O)c2ccccc2-c2ccccc2)[C@@H](NC(=O)c2ccccc2)c2cc(OCCCO)ccc2N1C(=O)Cc1ccc(OC)cc1,-0.205,-0.0688,-0.0569,0.149,0.585,-0.323,-0.191,0.57 (inactive),-0.0579,-0.204,-0.175,-0.211 (inactive),-0.0183 (inactive),0.452 (inactive),0.601,-0.922 (inactive),-0.0963,-0.0496,-0.196,-0.108
C[C@@H]1ON(c2ccccc2)[C@H](c2ccccc2)[C@H]1C(=O)N1C(=O)OC[C@H]1Cc1ccccc1,-0.414,0.464,-0.127,0.464,0.844,0.243,0.539,-0.114 (inactive),0.138,0.0574,1.3,0.713 (inactive),-0.451 (inactive),0.125 (inactive),0.786,0.547 (inactive),-0.166,0.405,0.826,-0.0549
NC(=O)NCC#Cc1ccc2c(c1)[C@]1(C(=O)N2)[C@H](c2ccc(O)cc2)N2[C@H](c3ccccc3)[C@H](c3ccccc3)OC(=O)[C@H]2[C@@H]1C(=O)NC[C@H](O)c1ccccc1,1.38,-1.23,-0.132,-1.17,-1.17,0.831,-0.18,-0.0208 (inactive),-0.268,0.172,-0.0161,-0.195 (inactive),0.207 (inactive),-0.0001 (inactive),-0.383,0.821 (inactive),-0.0435,-2.14,-0.91,-0.276
COc1ccccc1CN1C(=O)c2ccccc2[C@](Cc2ccccc2I)(C(=O)NCCN2CCOCC2)[C@@H]1c1ccc(CO)cc1,-0.291,0.148,0.103,0.479,1.37,1.39,1.3,-3.32 (inactive),1.08,-0.189,1.54,-2.4 (inactive),0.548 (inactive),-0.168 (inactive),3.27,0.0429 (inactive),-0.0028,1.12,1.09,-0.0502
